Screens as filed in PubChem BioAssay.
IDH1 R132H inh: qHTS for Inhibitors of mutant isocitrate dehydrogenase 1 (IDH1): qHTS; Potency, µM (series often up to 76.6 µM), hits mostly inhibitors; IDH1-R132H enzyme, NADPH consumption, diaphorase/resazurin fluorescence; AID 602179, 2012; 390,000 tested, 0.093% active; further: nearly all actives have a fitted effect of over 65% in size
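IDH1-R132H (0.5 ug/mL) preincubated 30 min with compound, then NADPH (0.016 mM) and alpha-KG (2 mM) added; 80 min at RT, pH 7.5. Remaining NADPH coupled via diaphorase/resazurin to fluorescence (540/590 nm); concentration-response curves normalized to no-enzyme control.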
rTrxR1 inhibitor: qHTS Assay for Inhibitors of Mammalian Selenoprotein Thioredoxin Reductase 1 (TrxR1): qHTS | Thioredoxin reductase 1, cytoplasmic (Rattus norvegicus), O89049 | recombinant rTrxR1, NADPH fluorescence consumption, selenite substrate | Potency, µM (highest dose often 114 µM), hits mostly inhibitors | 390,000 tested, 1% active | AID 588453, 2011; further: nearly all actives have a fitted effect of over 65% in size
Target sequence (O89049 whole entry, looked up): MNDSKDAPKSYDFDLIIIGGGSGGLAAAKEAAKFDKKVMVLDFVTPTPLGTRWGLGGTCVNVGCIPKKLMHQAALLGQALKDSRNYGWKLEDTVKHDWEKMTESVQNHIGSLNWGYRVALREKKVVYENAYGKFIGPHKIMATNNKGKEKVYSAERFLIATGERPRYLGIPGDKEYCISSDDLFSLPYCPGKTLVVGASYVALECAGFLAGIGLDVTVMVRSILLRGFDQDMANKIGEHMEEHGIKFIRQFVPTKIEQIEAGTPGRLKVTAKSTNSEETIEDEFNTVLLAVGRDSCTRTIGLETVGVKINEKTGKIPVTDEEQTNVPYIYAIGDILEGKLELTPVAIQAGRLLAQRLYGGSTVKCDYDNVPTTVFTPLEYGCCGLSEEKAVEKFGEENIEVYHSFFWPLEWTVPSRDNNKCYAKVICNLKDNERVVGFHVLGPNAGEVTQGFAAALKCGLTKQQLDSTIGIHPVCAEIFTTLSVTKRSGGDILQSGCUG
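Rat TrxR1 (90 nM in the dispensed reagent) was pre-reduced with 400 uM NADPH for 5 min at room temperature, then incubated with compound for 15 min. After 400 uM selenite was added, NADPH fluorescence (Ex 340/Em 450 nm) was followed for 8 min.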
GLP-1R agonist: qHTS of GLP-1 Receptor Agonists. HEK293 GLP-1R CRE-luciferase, luminescence, 4-6 h; cells express a hypersensitive GLP-1R form. Potency, µM (highest dose often 45.6 µM), hits mostly activators. 380,000 tested, 0.007% active. AID 624172, 2012
TrxR1 substrate: qHTS Assay for Substrates of Mammalian Selenoprotein Thioredoxin Reductase 1 (TrxR1): qHTS | purified TrxR1 substrate turnover, NADPH consumption readout | Potency, µM (top dose mostly 114 µM) | 390,000 tested, 0.01% active | AID 588456, 2011; further: nearly all actives have a fitted effect of over 50% in size
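Rat TrxR1, dispensed at 90 nM, was prereduced with 400 uM NADPH (final) for 5 min at ~22 deg C, then incubated with compound 15 min before 400 uM selenite. A first-read NADPH fluorescence drop versus no-compound background flagged substrates.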
HEK293 tox: qHTS of GLP-1 Receptor Inverse Agonists: Cytotox Screen; HEK293 cAMP-luciferase reporter cells, luminescence, 24 h; 410,000 tested, 0.13% active; Potency, µM (top dose mostly 38.3 µM), actives largely listed as inhibitors;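 further: loss of luciferase light is scored as toxicity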
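Compound-treated cells are incubated 24 hr at 37 deg C under 5% CO2 after a 12 hour attachment period, then luciferase detection reagent is added and luminescence is measured following 12 min at room temperature; lowered signal indicates toxicity.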
GLP1R inv ag: qHTS of GLP-1 Receptor Inverse Agonists (Inhibition Mode); Glucagon-like peptide 1 receptor (Homo sapiens), P43220; HEK293 GLP-1R CRE-luciferase, luminescence, 24 h; GLP-1R form is constitutively active; Potency, µM (doses to about 38.3 µM), most hits filed as inhibitors; 410,000 tested, 1.6% active; AID 624417, 2012; further: nearly all actives have a fitted effect of over 55% in size
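Seeding at 200 cells/uL, 12 h culture, 24 hr compound treatment, then luciferase reagent and a luminescence read; cells are HEK293 stably expressing a constitutively active GLP-1R plus cAMP-responsive luciferase.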
Large screens that a line does not name were inactive. Most compounds without a hit are left out; they make up all but 2.7% or so of the library. The call rests on the fitted dose curve; in most records, active means well fitted curve in the direction sought with a large enough effect; inconclusive means small, poorly fitted or top-dose-only effect, or another doubt; inactive means no such curve, though single readings can be large; an effect the other way counts as inactive or inconclusive.

Cc1cc(C)nc(CCNC(=O)C2CCC(=O)N(Cc3ccccc3F)C2)n1 (stereo unspecified)	none
Cc1nc(S(=O)(=O)c2ccc(Cl)cc2)c(N(C)C)o1	rTrxR1 inhibitor 4µM
Cc1ccc(S(=O)(=O)NCCC(=O)Oc2ccc3ccc(=O)oc3c2)cc1	rTrxR1 inhibitor 56.2µM
Cc1ccc(C(=O)Nc2cc3cc(Cl)ccc3oc2=O)cc1	none (no result: GLP-1R agonist)
CCCN(Cc1cccs1)C(=O)Nc1cc(Cl)ccc1C	GLP1R inv ag inconclusive (no result: GLP-1R agonist)
COc1cccc(N/C(SCc2ccccc2F)=C(/C#N)C(=O)NCc2cccs2)c1	GLP1R inv ag 5.01µM
C=CCn1c(SCC(=O)NCCOC)nc2scc(-c3ccco3)c2c1=O	rTrxR1 inhibitor 45µM
COc1ccc(CCNC(=O)C2CCC(C(C)(C)C)CC2)cc1OC (stereo unspecified)	GLP1R inv ag 10µM
CCOC(=O)C1=NNC2(CC(=O)N(c3cc(C)cc(C)c3)C2=O)C1 (stereo unspecified)	none
COc1ccc(OC)c(NC(=O)c2ccc3c(SCC(=O)O)c4c(nc3c2)CCCC4)c1	IDH1 R132H inh inconclusive
CCN(CC)Cc1c(NC(=O)c2ccccc2)sc(C)c1C	rTrxR1 inhibitor 7.1µM
COC(=O)c1sccc1NC(=O)CSc1ccccc1NS(=O)(=O)c1ccc(Cl)cc1	GLP1R inv ag 10µM
CC1=C(C(=O)Nc2ccccc2C(=O)NC2CCCCC2C)SCCO1 (stereo unspecified)	GLP1R inv ag 10µM
Cc1cc2c(cc1C)C(=O)C(Br)=C(N)C2=O	rTrxR1 inhibitor 50µM
C=C(C)C(=O)Nc1cccc(C2=NOC3(C2)C[C@@H](C(N)=O)N(C(=O)C(=C)C)C3)c1 (stereo partly specified)	none
CCN(CC)S(=O)(=O)c1nnc(NC(=O)COc2ccccc2F)s1	none (no result: IDH1 R132H inh, GLP-1R agonist)
COc1ccc(-c2coc3c(C(=O)NCc4ccco4)cccc23)c(C)c1	GLP1R inv ag 4.5µM (no result: IDH1 R132H inh, rTrxR1 inhibitor, TrxR1 substrate)
O=C(CCNc1ccc(F)cc1)c1cc2ccccc2o1	rTrxR1 inhibitor inconclusive, GLP-1R agonist inconclusive
Nc1cc(N)c(OCC(F)(F)F)cc1OCC(F)(F)F	rTrxR1 inhibitor 0.32µM
COc1ccc(-c2nc(-c3ccccc3)c(-c3ccccc3)[nH]2)cc1Br	GLP1R inv ag inconclusive (no result: GLP-1R agonist)
CS(=O)(=O)c1ccc(-n2nnc3ccccc32)c([N+](=O)[O-])c1	none
NC(N)=NN=C(/C=C/c1ccc([N+](=O)[O-])o1)/C=C/c1ccc([N+](=O)[O-])o1	none (no result: IDH1 R132H inh, rTrxR1 inhibitor, TrxR1 substrate, HEK293 tox, GLP1R inv ag)
Cc1c(C(=O)NCCO)[n+](=O)c2ccccc2n1[O-]	none (no result: IDH1 R132H inh, rTrxR1 inhibitor, TrxR1 substrate, HEK293 tox, GLP1R inv ag)
CC1CCc2c(sc(NC(=O)Cc3ccccc3)c2C(=O)Nc2ccc(Cl)cc2)C1 (stereo unspecified)	none (no result: GLP-1R agonist)
COCc1c(C(=O)OCC(=O)N2c3ccccc3CC2C)oc2ccccc12 (stereo unspecified)	none
O=C(NCCCN1CCN(c2ccccc2)CC1)c1nnc(Cc2c(F)cccc2Cl)o1	none (no result: GLP-1R agonist)
COc1ccc(C(C)=O)cc1COC(=O)CNC(=O)c1ccccc1F	rTrxR1 inhibitor 15.8µM
CN(CCOc1ccccc1)CC(O)COc1ccccc1 (stereo unspecified)	GLP1R inv ag inconclusive
CCOC(=O)COn1c(=O)c(-c2ccc(C)cc2)[n+]([O-])c2ccccc21	none
CCCn1c(C)cc(/C=C(\C#N)C(=O)OCC(=O)Nc2ccc(OC)c(Cl)c2)c1C	rTrxR1 inhibitor 79.4µM
O=c1[nH]c2c(-c3nc(-c4ccc(F)cc4)cs3)c(O)cn2c2ccc(Br)cc12	none (no result: IDH1 R132H inh, GLP-1R agonist, HEK293 tox, GLP1R inv ag)
CCSC1(SCC)N=C(N)C2(C#N)C(c3ccc(F)cc3)C12C#N (stereo unspecified)	rTrxR1 inhibitor 31.6µM, GLP1R inv ag inconclusive
Cc1ccc2c(c1)CCCN2C(=O)c1cnn2c1NC(=C1CC1)C=C2C(F)F	none (no result: IDH1 R132H inh, GLP-1R agonist, HEK293 tox, GLP1R inv ag)
COc1ccccc1NC(=O)CSc1nc(-c2cccc(Cl)c2)nc2c1Cc1c(CO)cnc(C)c1O2	rTrxR1 inhibitor inconclusive (no result: GLP-1R agonist)
O=S(=O)(/C(=C\c1ccc(C(F)(F)F)cc1)c1nc2ccccc2[nH]1)c1ccccc1	rTrxR1 inhibitor 4.5µM, HEK293 tox inconclusive, GLP1R inv ag inconclusive
COc1ccc(OC)c(-c2nn(-c3ccccc3)cc2C(=O)N2CCc3ccccc3C2)c1	GLP1R inv ag 13µM
CS(=O)(=O)n1nc(OC(=O)c2cc(Br)ccc2Cl)cc1N	rTrxR1 inhibitor 6.3µM
Cc1cccc(N2C(=O)CC(Sc3nc(C)cc(C)n3)C2=O)c1 (stereo unspecified)	rTrxR1 inhibitor inconclusive
C=C(C)Cn1c(=O)c2c(nc3n2CCN3c2cc(C)cc(C)c2)n(C)c1=O	none (no result: GLP-1R agonist)
C=CC[C@H]1CC(C)=C[C@H](CC=C)N1C(=O)c1cc(COc2ccccc2SC)on1	GLP1R inv ag 8.91µM
CCOC(=O)c1ccc(N2C(=O)C(O)=C(C(C)=O)C2c2ccccc2)cc1 (stereo unspecified)	none
CN(C)c1ccc(/C=C/c2ccnc3ccccc23)c(F)c1	none (no result: IDH1 R132H inh, GLP-1R agonist, HEK293 tox, GLP1R inv ag)
COc1ccc(Cn2nnnc2C(c2ccccn2)N2CCN(c3ccc(O)cc3)CC2)cc1 (stereo unspecified)	none (no result: IDH1 R132H inh, GLP-1R agonist, HEK293 tox, GLP1R inv ag)
Cc1ccccc1NC1=C/C(=N\S(=O)(=O)c2ccc(C(=O)O)cc2)c2ccccc2C1=O	HEK293 tox inconclusive, GLP1R inv ag 8.91µM
CCN(CC)CCNC(=O)c1c(O)c2cccc3c2n(c1=O)CCC3	HEK293 tox inconclusive, GLP1R inv ag 4.47µM
Cc1c(/C=N/NC(=O)CNc2ccccc2)c2ccccn2c1C(=O)c1ccc(Cl)cc1	GLP1R inv ag 5.6µM
CSc1ccccc1C(=O)N(C)C(c1ccccc1)c1ccccc1	GLP1R inv ag 8.9µM
COCCNC(=S)N/N=C(\C)c1ccc(Cl)s1	HEK293 tox 2.8µM, GLP1R inv ag 2.2µM
Cc1cc(Nc2ccc3c(c2)OCCO3)c2cccc(C)c2n1	HEK293 tox 8.91µM, GLP1R inv ag inconclusive
COc1c(OC(C)=O)ccc(/C=C/c2ccc3cccc(OCc4ccccc4)c3n2)c1[N+](=O)[O-]	HEK293 tox inconclusive, GLP1R inv ag 5µM
